Data published in PubChem BioAssay (NCATS).
Inconclusive results are not listed. Unmarked numbers belong to inactive results. Activity calls are given as the source filed them. Calls come from the whole dose curve; as a rule, active = well fitted inhibition curve with a large enough effect; inconclusive = small, poorly fitted or top-dose-only effect; inactive = flat fitted curve, though single readings scatter.

Target: Calcium and integrin-binding protein 1 (Homo sapiens) (UniProt Q99828)
Test: Primary qHTS for Identification of Calcium Integrin Binding Protein 1 (CIB1) Competitor (AID 1508620);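 note: GST tagged CIB1 binding a fluorescein labelled alphaIIb integrin peptide tracer; top concentration of the series differs between compounds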
Details: CIB1-GST / FITC-alphaIIb peptide fluorescence polarization; series mostly up to 114 µM; activity change, negative = inhibition: at the top concentration
In short: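 Fluorescence polarization competition: CIB1-GST (1 uM final) preincubated with compound 15 min at room temperature, then FITC-labeled alphaIIb peptide (100 nM final) added for another 15 min. Polarization read at Ex 480/Em 540.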
% is set by controls: 0 for no effect and ±100 for the full control effect.

Chain of Calcium and integrin-binding protein 1 (Homo sapiens) (Q99828 whole entry, looked up): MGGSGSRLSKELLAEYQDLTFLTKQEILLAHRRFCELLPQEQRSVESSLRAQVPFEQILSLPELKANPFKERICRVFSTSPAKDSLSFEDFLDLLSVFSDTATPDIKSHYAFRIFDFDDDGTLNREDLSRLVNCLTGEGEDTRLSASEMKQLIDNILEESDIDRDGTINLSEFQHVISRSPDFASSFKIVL

SMILES	activity change, negative = inhibition [%]	Potency
CC(=O)Oc1ccc2c(c1)CC[C@@H]1[C@@H]2CC[C@]2(C)[C@@H](O)CC[C@@H]12	0.676	–
C#C[C@]1(O)CC[C@H]2[C@@H]3CCC4=CC(=O)CC[C@@H]4[C@H]3CC[C@@]21C	6.02	–
O=C1c2ccccc2C(=O)C1c1ccccc1	3.31	–
CN1C(CCl)Nc2cc(Cl)c(S(N)(=O)=O)cc2S1(=O)=O (stereo not drawn)	–	inactive
C[C@]12CC[C@H]3[C@@H](CCC4=CC(=O)CC[C@@]43C)[C@@H]1CC[C@@H]2C(=O)CO	0.502	–
CCCCOc1ccc(C(=O)CCN2CCCCC2)cc1	-10.4	–
COC1=CC(=O)C[C@@H](C)[C@]12Oc1c(Cl)c(OC)cc(OC)c1C2=O	-1.67	–
CCN(CC)CCNC(=O)COc1ccc(Cl)cc1	3.13	–
CC(=O)OCC(=O)[C@@]12N=C(C)O[C@@H]1C[C@H]1[C@@H]3CCC4=CC(=O)C=C[C@]4(C)[C@H]3[C@@H](O)C[C@@]12C	7.42	–
CC(=O)OCC(=O)[C@@]12OC(C)(C)O[C@@H]1C[C@H]1[C@@H]3C[C@H](F)C4=CC(=O)C=C[C@]4(C)[C@@]3(F)[C@@H](O)C[C@@]12C	-1.54	–
NC(=O)C(=O)N/N=C/c1ccc([N+](=O)[O-])o1	6.07	–
CC[N+](CC)(CCNC(=O)C(=O)NCC[N+](CC)(CC)Cc1ccccc1Cl)Cc1ccccc1Cl	-4.21	–
C[C@@H]1C[C@H]2[C@@H]3CCC4=CC(=O)C=C[C@]4(C)[C@@]3(F)[C@@H](O)C[C@]2(C)[C@H]1C(=O)CO	3.31	–
O=C(O)CNC(=O)c1ccccc1	0.255	–
C[C@]12C=CC(=O)C=C1[C@@H](F)C[C@@H]1[C@@H]2[C@@H](O)C[C@@]2(C)[C@H]1CC[C@]2(O)C(=O)CO	1.28	–
C[C@]12C=CC(=O)C=C1CC[C@@H]1[C@@H]2[C@@H](O)C[C@@]2(C)[C@H]1CC[C@]2(O)C(=O)CO	-0.0971	–
C#C[C@]1(OC(C)=O)CC[C@H]2[C@@H]3CCC4=C[C@@H](OC(C)=O)CC[C@@H]4[C@H]3CC[C@@]21C	–	inactive

SMILES	activity change, negative = inhibition [%]	Potency
COc1ccc(CCN2CCC(Nc3nc4ccccc4n3Cc3ccc(F)cc3)CC2)cc1	-4.41	–
COc1cc(-c2ccc(=O)[nH]n2)ccc1OC(F)F	8.19	–
CCCCC(=O)O[C@]1(C(=O)CO)CC[C@H]2[C@@H]3CCC4=CC(=O)CC[C@]4(C)[C@H]3[C@@H](O)C[C@@]21C	-2.91	–
CCOc1ccc(Cc2nccc3cc(OCC)c(OCC)cc23)cc1OCC	-2.71	–
CC1=C(C(=O)OC(C)C)C(c2cccc([N+](=O)[O-])c2)C(C(=O)OC2CN(C(c3ccccc3)c3ccccc3)C2)=C(N)N1 (stereo not drawn)	-1.76	–
COc1ccc(/C=C/C(=O)c2ccc(OC)cc2OC)cc1	9.73	–
CCN(CC)CCOc1ccc(C(O)(Cc2ccc(Cl)cc2)c2ccc(C)cc2)cc1 (stereo not drawn)	-8.34	–
CCCCC1=NC2(CCCC2)C(=O)N1Cc1ccc(-c2ccccc2-c2nn[nH]n2)cc1	1.23	–
CCCCCCCCCCOCC(O)CN (stereo not drawn)	-2.66	–
Cc1ccc(C(=O)C(C)CN2CCCCC2)cc1 (stereo not drawn)	–	inactive
Clc1ccc2c(c1)CCc1cccnc1C2=C1CCNCC1	0.791	–
CCCN1CCCC[C@H]1C(=O)Nc1c(C)cccc1C	-3.69	–
Oc1cc(O)c2c(c1)O[C@H](c1ccc(O)c(O)c1)[C@H](O)C2	-21.8	–
C[C@]12CCC(=O)C=C1CC[C@H]1[C@@H]3CC[C@](O)(C(=O)CO)[C@@]3(C)C[C@H](O)[C@@]12F	-1.46	–
CCCCOc1ccc(OCCCN2CCOCC2)cc1	7.08	–
COC(=O)CCc1ccc(OCC(O)CNC(C)C)cc1 (stereo not drawn)	–	inactive
